# Data: the supplement of paper PMC6555819
# Experiments:
# Assay in all cases: PBM binding z-score (relative to random genomic background probes); higher = stronger binding; sequences stand for … in GC…GCGATTGACAGCGTAGAATGAAGG
# [1] = system: RARb homodimer (NR concentration 270 nM)
# Method in brief: (§1)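 Probes were double-stranded and carried 34-nt variable regions with direct-repeat seeds, single-nucleotide variants, half-site ablations and random human genomic background sequences, printed on custom Agilent 4×180K protein-binding microarrays. Arrays were incubated 1 h with ligand-free nuclear receptor dimers in PBS pH 7.4, 2% milk, 0.02% Triton X-100, 1 mM DTT, 0.2 mg/mL BSA and 0.4 mg/ml salmon testes DNA. Antibodies against each partner (one per run) detected binding, and scanned fluorescence was regression-normalized. Binding z-scores use the random background probes as reference.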
# [2] = system: RARg:RXRa (NR concentration 270 nM, RXRa partner concentration 90 nM)
# Method in brief: as §1
# [3] = system: RARg homodimer (NR concentration 270 nM)
# Method in brief: as §1
# [4] = system: RXRa DBDmut IVT, anti-RXR (DBD mutation: RXRa K156A/R161A, NR concentration 90 nM)
# Method in brief: as §1
# [5] = system: RXRa homodimer (NR concentration 180 nM)
# Method in brief: as §1
# [6] = system: THRa:RXRa (NR concentration 90 nM, RXRa partner concentration 90 nM)
# Method in brief: as §1
# [7] = system: THRa homodimer (NR concentration 90 nM)
# Method in brief: as §1
# [8] = system: VDR homodimer (NR concentration 270 nM)
# Method in brief: as §1
Sequence,PBM binding z-score [1],PBM binding z-score [2],PBM binding z-score [3],PBM binding z-score [4],PBM binding z-score [5],PBM binding z-score [6],PBM binding z-score [7],PBM binding z-score [8]
TAGCCTAGGTCATTCGGCCAGTATAGTACGCATC,3.12,3.81,4.13,1.7,2.52,2.66,0.61,1.6
TATACAGGGTTAAAGGCCAGAGTACGAATGTCGA,1.55,2.41,1.59,0.596,3.28,1.56,0.124,0.851
CCTACTGGGCCCAAGGTCATTGATTCCAATGCTC,3.52,2.64,2.42,0.382,2.82,3.22,2.76,2.48
ATCTCTAGGTATAGTTCAGTGAAAGATCGATAGA,1.4,0.857,1,0.996,0.686,0.473,0.453,1.12
ACTATTAGTTGACTTAGGGCAACCAATACGACGC,1.15,0.838,0.945,0.699,0.621,1.66,0.216,0.251
TCGAGGAGGTTAGGGGCATTCAGAATGGCGTCGA,1.36,0.847,0.702,0.518,1.22,1.34,0.547,1.07
TCTTGCAGATCAATAGAGGTTAAGAAAGTGCGCT,1.01,0.797,0.305,0.292,1.37,2.42,-0.532,-0.0844
GCTAGCAGGCCATTCGGGTCACTCAATGACGGGC,2.3,1.85,1.92,0.641,1.81,3.09,1.75,1.2
CAGACTGGGGCAAAGGTTACCATACTCAGTACGA,2.35,3.54,2.64,0.804,3.83,1.97,0.0193,0.311
GCTATTAGTTGAAAGGACAACCGAATGATTCTCG,1.25,0.533,1.2,0.922,0.0459,0.487,0.292,0.311
CGTCCAAGGTCATAGGCGGTCAGTGAAGACAGAT,4.09,6.05,6.4,3.89,5.94,4.35,2.21,3.22
CAAACTAGGTCACGAAAGGTCACAGTCGAATGAC,6.08,7.72,8.69,2.05,7.64,5.11,3.05,2.77
TCTTGTAGATCAAAGGTTTAGAAAGCCGAAGCCT,-0.342,-0.312,-0.404,0.516,0.291,-0.356,-0.747,0.0902
CAGCTTAGGTCAGGGCCAGTATAGGAGGAACGTT,2.93,3.26,4.25,0.68,1.75,3,1.78,0.105
GCGACTGGGGCAGAGCAGGTTACCATAAGGTTGG,0.826,0.0864,0.288,-0.613,0.225,1.64,-0.115,-0.654
GCATATAGGTAATACAAGGTGTAAGTCCGATTGT,-0.384,-0.0828,0.241,0.314,0.0841,1.3,-0.232,-0.121
ACTATTAGTTGCCTTAGGGCAACCGATACGACGC,0.893,0.429,0.732,0.351,0.447,1.46,0.815,0.176
GGAACGAGGGCAAAGTTGGTAGCATCTGTCGACG,1.14,1.46,1.52,2.47,1.14,1.09,-0.0808,1.46
TCTTGTAGATCAACAGGAGGTTAAGAAAGATCGA,0.548,0.934,0.306,0.35,0.762,0.782,-0.703,-0.387
AGAATGACGTTAAGATCAGGGAAACAGAATACAT,-0.348,0.0241,0.396,-0.43,0.183,-0.0731,-0.547,-0.184
TCTAGGTGGTCAAAGGTCACACACTCGAAATGCG,5.07,7.33,6.07,1.85,8.65,4.41,1.74,2.4
CCTATTAATTGACCATAAGGGCAACCGAAGCTCG,1.91,0.926,1.1,0.931,0.841,1.63,1.81,1.85
GCATATAGGTAATACAAGGTGAATGTCCGATTGT,0.685,0.413,0.66,0.0909,0.689,4.18,0.928,-0.178
CTCGAAAGGTCGTGATCAGGTGAGTATACCAAAC,2.66,4.85,3.85,1.9,4.72,4.04,0.717,0.668
TGGAGTAGGTTAGTCGGGGCATTCAGCCAACATA,1.41,0.219,0.355,-0.608,0.023,1.48,0.985,1.24
TCTTGTAGATCAATACAGGTTAAGAAAGTGCGCT,0.644,0.423,0.26,1.25,0.787,1.46,-0.0772,0.463
ATCTCTAGGTAAGACTCAGTTCAGAGAAGAACGC,0.397,0.254,0.549,0.3,-0.0317,0.761,0.645,1.12
CAAACTAGGTCAAAAGTCAAAGTCGAGCCAACCA,2.64,4.67,4.23,1.61,5.2,2.55,0.407,0.387
